This experiment in a line: M. tuberculosis growth inhibition, HTS (AID 1259417).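 Also: bacteria grown with compound for 5 days at 37 °C.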 The conditions noted are these: stronger effect = higher value, concentration not given here.
Where [1] appears, read: M. tuberculosis DsRed fluorescence growth inhibition.
Where [2] appears, read: M. tuberculosis growth inhibition.

The campaign covered roughly 1,100 compounds. About 760 (69%) were called active. No rule for the calls is given here. The set was probably picked from earlier hits. Some of the results follow.

A word on the inhibition: it is the change of the read-out against control, counted positive when it falls. On to `O=[N+]([O-])c1ccc(/C=N/n2c(CO)nc3ccccc32)s1`, for which the inhibition under setting [1] is 96.6% (active) and the inhibition under setting [2] stood at 97.7%.

In the case of `Cc1cc(NC(=O)CSc2nnnn2-c2ccccc2C)no1`, the inhibition under setting [1] is 56.3% (active) and the inhibition under setting [2] turned out to be 88.3%.

As for `CCSc1ccc(C(=O)Nc2nnc(-c3ccco3)o2)cc1`, the inhibition is, setting by setting: under setting [1], 83.8% (active); under setting [2], 91.8%.

For the compound `Cc1ccc(-c2csc(-c3ccc(O)cc3)n2)cc1`, the inhibition is 3.54% (inactive) under setting [1] and 28.7% under setting [2].

Regarding `Cc1nc2cc(C(=O)OCC(=O)NC34CC5CC(CC(C5)C3)C4)ccc2n1-c1ccccc1`, the inhibition under setting [1] is -4.71% (inactive) and the inhibition under setting [2] was -17.2%.

As for `COc1ccc(-c2c(C)oc3cc(OCC(=O)OC(C)C)ccc3c2=O)cc1OC`, the inhibition under setting [1] was 13.8% (active) and the inhibition under setting [2] is 67.7%.

Regarding `CC(C)C(=O)N1CCN(c2ccccc2NC(=O)c2ccc([N+](=O)[O-])o2)CC1`, the inhibition runs as follows: under setting [1], 19.7% (inactive); under setting [2], 5.43%.

Regarding `Clc1ccc(OCCCNCc2ccccc2)c2ccccc12`, the inhibition under setting [1] is -2.3% (inactive) and the inhibition under setting [2] was -30%.

For the compound `COC(=O)C(CC(=O)c1ccc(Br)cc1)n1ccnc1` (stereo not drawn), the inhibition is, setting by setting: under setting [1], 100% (active); under setting [2], 100%.

As to `Cc1ccc(NC(=O)C23CC4CCC(CC(C4)C2)C3)cc1`, the inhibition was 99.7% (active) under setting [1] and 96.9% under setting [2].

Regarding `CCCOc1ccccc1NC(=O)Nc1ccc(Cl)c(Cl)c1`, the inhibition is 0.884% (inactive) under setting [1] and -14.7% under setting [2].

For the compound `COC(=O)CSc1ncnc2c1nnn2Cc1ccc(F)cc1`, the inhibition reads like this: under setting [1], 99.8% (active); under setting [2], 99.8%.

In the case of `COC(=O)CSc1ncnc2c1sc1nc3c(cc12)COC(C)(C)C3`, the inhibition is, setting by setting: under setting [1], 48.1% (active); under setting [2], -1.03%.

Take `O=C(Nc1nnc(-c2cc(Cl)ccc2Cl)o1)c1ccc(Br)s1`: the inhibition under setting [1] was 96.9% (active) and the inhibition under setting [2] was 95.6%.

Consider `COC(=O)c1c(NC(=O)c2c(F)c(F)c(F)c(F)c2F)sc2c1CCCCC2`, for which the inhibition under setting [1] is 97.4% (active) and the inhibition under setting [2] turned out to be 93%.

`O=C(Nc1ccc(C(F)(F)F)cc1)Nc1cccc(Cl)c1`: the inhibition by setting is: under setting [1], 99.7% (active); under setting [2], 100%.

For the compound `Cn1c(Sc2cnn(-c3ccccc3)c(=O)c2Br)nnc1-c1ccccc1`, the inhibition reads like this: under setting [1], 49.6% (active); under setting [2], 70.7%.

`N#Cc1cc2c(nc1SCC(=O)OCc1ccccc1)CCC2`: the inhibition by setting is: under setting [1], 99.7% (active); under setting [2], 99.7%.

As for `Cc1nnc(NC(=O)c2ccc3ccccc3c2)o1`, the inhibition reads like this: under setting [1], 98.3% (active); under setting [2], 99.1%.

With `O=c1cnnc(NN=Cc2cc(Br)ccc2O)[nH]1`, the inhibition was 100% (active) under setting [1] and 98.8% under setting [2].

For the compound `Cc1ccc(C(C)C)c(OCc2nn(CC(=O)c3ccc(OC(F)F)cc3)c3[n+]2CCCCC3)c1`, the inhibition under setting [1] is 100% (active) and the inhibition under setting [2] worked out at 99.1%.

As for `COc1ccc(C2(C(=O)Nc3ccc(Br)cc3)CCCC2)cc1`, the inhibition is 63.2% (active) under setting [1] and 81.4% under setting [2].

Turning to `O=c1c2ccccc2[nH]c(=S)n1CCCN1CCN(c2cccc(Cl)c2)CC1`, the inhibition was 14.1% (inactive) under setting [1] and -11.2% under setting [2].

`CCOC(=O)CN(C#N)c1nc(N(C)C)nc(N(C)C)n1`: the inhibition is, setting by setting: under setting [1], 98.5% (active); under setting [2], 98.9%.

On to `COc1ccc(-c2nsc(SCC(=O)NCC3CCCO3)n2)cc1` (stereo not drawn), for which the inhibition under setting [1] was 95.7% (active) and the inhibition under setting [2] was 76.1%.

For `COC(=O)CSc1ccnc2cc(Cl)ccc12`, the inhibition runs as follows: under setting [1], 27% (active); under setting [2], 74.4%.

For the compound `COc1ccc(-c2nsc(SCC(=O)NCc3ccco3)n2)cc1`, the inhibition under setting [1] was 93.1% (active) and the inhibition under setting [2] is 66.6%.

Turning to `Nc1c2c(nc3sc4c(c13)CCCC4)CCCC2`, the inhibition runs as follows: under setting [1], 99.7% (active); under setting [2], 101%.

For `O=C(Nc1nnc(-c2ccccc2)o1)c1nc2ccccc2s1`, the inhibition is 94.3% (active) under setting [1] and 94.8% under setting [2].

On to `COc1ccc(Nc2ccccc2N)cc1`, for which the inhibition is, setting by setting: under setting [1], 96% (active); under setting [2], 97.4%.

Turning to `CN1CCN(c2cc(-c3ccccc3)nc3c(C(F)(F)F)cccc23)CC1`, the inhibition reads like this: under setting [1], 93% (active); under setting [2], 71%.

As to `O=C(Nc1nnc(-c2ccc3c(c2)CCCC3)o1)c1ccccc1Br`, the inhibition was 2.76% (inactive) under setting [1] and -9.29% under setting [2].

With `Clc1ccc(SCCCn2ccnc2)cc1`, the inhibition is 100% (active) under setting [1] and 99.6% under setting [2].

As to `Cc1ccc(C(=O)Nc2nnc(C3=COCCO3)o2)cc1`, the inhibition reads like this: under setting [1], 11.3% (inactive); under setting [2], -5.11%.

For `Cc1cccc(-n2nc([N+](=O)[O-])c(=NCCC3=CCCCC3)n2O)c1`, the inhibition reads like this: under setting [1], 101% (active); under setting [2], 54.8%.

In the case of `CCOC(=O)c1c(NC(=O)c2ccccc2C)sc(C)c1-c1ccc(OC)c(OC)c1`, the inhibition under setting [1] was -3.52% (inactive) and the inhibition under setting [2] is -17.9%.

For `Cc1ccc2sc(NNC(=O)C3COc4ccccc4O3)nc2c1C` (stereo not drawn), the inhibition under setting [1] was -2.21% (inactive) and the inhibition under setting [2] was -8.62%.

In the case of `CCOc1cc(C(=O)ON=C(N)Cc2ccc(Cl)cc2Cl)cc(OCC)c1OCC`, the inhibition runs as follows: under setting [1], 4.39% (inactive); under setting [2], -6.22%.

For `CCOC(=O)C(Cc1ccccc1)C(=O)Nc1cccc2ccccc12` (stereo not drawn), the inhibition under setting [1] is -0.257% (inactive) and the inhibition under setting [2] is -5.18%.

In the case of `c1ccc(-c2nnc(SCc3nnc(-c4cccs4)o3)o2)cc1`, the inhibition was -2.64% (inactive) under setting [1] and -5.86% under setting [2].

`CCOC(=O)N1CCN(CCC(=O)c2ccc(Cl)cc2)CC1`: the inhibition by setting is: under setting [1], 25.5% (active); under setting [2], 58.7%.

Take `CCOC(=O)c1c(NC(=O)c2c(F)c(F)c(F)c(F)c2F)sc2c1CCCCC2`: the inhibition runs as follows: under setting [1], 97.9% (active); under setting [2], 96.2%.

For `O=C(Nc1ccc(F)c(Cl)c1)C12CC3CCC(CC(C3)C1)C2`, the inhibition reads like this: under setting [1], 100% (active); under setting [2], 97.2%.

For the compound `O=C(NCc1ccc2c(c1)OCO2)c1cnn2c1NC(c1cccs1)CC2C(F)(F)F` (stereo not drawn), the inhibition under setting [1] was 100% (active) and the inhibition under setting [2] was 94.1%.

Values taken from PubChem BioAssay AID1259417 (TB Discovery Research, Infectious Disease Research Institute, 2018).
